Test results taken from PubChem BioAssay AID720697 (Broad Institute, 2013).
Measured potencies and affinities stand elsewhere. Results filed as inconclusive are left out. The source made the active and inactive calls.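 How the source made its calls: active means signal loss with fitted half-maximal concentration at or below twice the top valid tested dose in every test run; inconclusive means runs disagree, flat 30 to 70% signal loss, or poor fit; inactive means all runs flat, opposite direction, or potency beyond limit.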

assay: general mammalian cell viability loss – inhibitor set, cherry-pick, set 2, cytotoxicity control for miR-122 modulator project, dose response (AID 720697); conditions: HEK293T viability, CellTiter-Glo luminescence, 48 h; series mostly up to 26 µM; activity change, negative = cytotoxicity: at the top concentration;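 further: 0% = median of neutral control wells and -100% = MG132 positive control wells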

SMILES	activity change, negative = cytotoxicity
CN1C(=O)c2cc(NC(=O)c3ccc(C(F)(F)F)cc3)ccc2OC[C@@H]2O[C@@H](CC(=O)NCc3ccc4c(c3)OCO4)CC[C@@H]21	10.8% [at 23.5 µM] (inactive)
O=C(Nc1ccc(F)cc1)N1C[C@@H]2[C@H](c3ccccc31)[C@H](CO)N2C(=O)Cc1ccccc1	39.6% [at 23.5 µM] (inactive)
CNC(=O)C[C@@H]1CC[C@@H]2[C@@H](COc3ccc(NC(=O)Cc4cccs4)cc3C(=O)N2C)O1	40.2% (inactive)
COC(=O)C[C@@H]1CC[C@@H]2[C@@H](COc3ccc(NS(=O)(=O)c4ccccc4F)cc3C(=O)N2C)O1	61.1% (inactive)
Cc1c(CC(=O)NCCCC(=O)O)c(=O)oc2cc3occ(-c4ccccc4)c3cc12	75.4% (inactive)
CN1C(=O)c2cc(NC(=O)Nc3ccc(Cl)cc3)ccc2OC[C@H]2O[C@H](CC(=O)NCCN3CCCCC3)CC[C@H]21	47.9% [at 23.5 µM] (inactive)
C[C@@H]1CN([C@H](C)CO)C(=O)c2cc(-c3cccc(C#N)c3)cnc2O[C@H]1CN(C)C(=O)C1CCC1	61.4% (inactive)
C/C=C/c1ccc([C@@H]2[C@@H](CNC(=O)c3ccncc3)N(C(=O)CC)[C@H]2CO)cc1	101% (inactive)
O=c1c2c3c(sc2nc2n1CCC2)CCCC3	30.6% (inactive)
COC(=O)C[C@H]1CC[C@@H]2[C@@H](COc3ccc(NC(=O)Nc4ccc(Cl)cc4)cc3C(=O)N2C)O1	128% (inactive)
C/C=C/c1ccc([C@H]2[C@H](CO)N[C@@H]2CN(CC)C(=O)c2cccnc2)cc1	72.5% (inactive)
CO[C@@H]1CN(C)C(=O)c2ccc(NS(=O)(=O)c3ccc(C)cc3)cc2OC[C@@H](C)N(C(=O)NC(C)C)C[C@H]1C	-15.2% (inactive)
